The record followed here is PubChem BioAssay (NCATS).

In assay [1] the target is Cellular tumor antigen p53 (Homo sapiens) (UniProt P04637). Kind of assay: Primary qHTS for small molecule compounds that upregulate eGFP-tagged delta133p53alpha (in N-terminal) cells. (AID 2060322).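 For activation: cells pre-induced with doxycycline then dosed without doxycycline; 0% = DMSO vehicle and 100% = reference activator.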 Note: nearly all actives have a fitted effect of over 75% in size. Note: potency is the fitted concentration of half-maximal effect. The note with it: NCI-H358 eGFP-delta133p53alpha fluorescence, 24 h; activation: hits give high values. In outline:
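NCI-H358 cells pre-induced 24 h with 10 ng/ml doxycycline for eGFP-delta133p53alpha, plated dox-free and exposed 24 h at 37C to titrated compounds. Fixed, Hoechst-stained; gated GFP peak intensity by laser scanning cytometry, normalized to DMSO (0%) and 57.5 uM 5-azacytidine (100%).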

For assay [2], the target named is Aldehyde dehydrogenase, mitochondrial (Homo sapiens) (UniProt P05091). Kind of assay: qHTS for Inhibitors of the Aldehyde Dehydrogenase Family (ALDH2) Primary screen (AID 2061308).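 Note: plate controls were vehicle for no effect and reference inhibitor for full effect; nearly all actives have a fitted effect of over 55% in size.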 The note with it: ALDH2 enzyme inhibition qHTS, 1536-well; series mostly up to 56 µM. Background: qHTS replaces the single test concentration by a dilution series.
In assay [3] the target is Retinaldehyde dehydrogenase 3 (Homo sapiens) (UniProt P47895). Kind of assay: qHTS for Inhibitors of the Aldehyde Dehydrogenase Family (ALDH1A3) Primary screen (AID 2061315).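 Note: plate controls were DMSO vehicle for no effect and reference inhibitor for full effect.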 The note with it: ALDH inhibition qHTS; series mostly up to 56 µM.

Records with an inconclusive call do not appear. Values without a mark were called inactive. Active and inactive are the calls of the source. Calls come from the whole dose curve; as a rule, active = well fitted curve in the direction sought with a large enough effect; inconclusive = small, poorly fitted or top-dose-only effect, or another doubt; inactive = no such curve, though single readings can be large; an effect the other way counts as inactive or inconclusive. Numbered stars: 1 amine (or outer) side, 2 acyl side, 3 side chain; on linkers, the order of the positions; unused ones are H or OH. Bridge positions count the residues as written; N and C are the ends. Peptide text beside a SMILES is read from it. X4 = O=C(CCC[*:2])[*:1]

Sequence of Cellular tumor antigen p53 (Homo sapiens) (P04637 whole entry, looked up): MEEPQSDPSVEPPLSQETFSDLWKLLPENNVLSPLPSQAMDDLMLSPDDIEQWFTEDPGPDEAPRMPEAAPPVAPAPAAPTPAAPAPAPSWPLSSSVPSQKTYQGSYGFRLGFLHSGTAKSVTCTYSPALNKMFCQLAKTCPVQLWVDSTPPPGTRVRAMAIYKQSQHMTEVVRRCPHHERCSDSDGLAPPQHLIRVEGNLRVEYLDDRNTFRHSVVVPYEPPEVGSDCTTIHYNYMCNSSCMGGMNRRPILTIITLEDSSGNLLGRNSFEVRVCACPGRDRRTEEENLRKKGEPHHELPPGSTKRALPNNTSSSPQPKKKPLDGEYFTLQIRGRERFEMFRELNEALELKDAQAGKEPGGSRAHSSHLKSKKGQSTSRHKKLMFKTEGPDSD

With `COc1cc(C)c(C(=O)O[C@@H]2[C@H](O)[C@@H](CO)O[C@H]2n2ccc(=O)[nH]c2=O)c(OC)c1`, the activation in assay [1] was -5.34%. The Potency result in assay [2] and in assay [3] was “inactive” each time.

In the case of `CC(=O)[C@H]1CC[C@H]2[C@@H]3CC=C4C[C@@H](OS(=O)(=O)O)CC[C@]4(C)[C@H]3CC[C@]12C`, the activation in assay [1] is -4.33%. For the same compound, the Potency entry in assay [2] and in assay [3] was “inactive” throughout.

On to `CC(=O)OC1C(O)/C(C)=C\C2C(OC(=O)c3ccccc3)C(C)CC2(OC(C)=O)C(OC(C)=O)C(C)/C=C/C(C)(C)C1OC(C)=O` (stereo not drawn), for which the activation in assay [1] was -20.5%. The Potency entry in assay [2] and in assay [3] was “inactive” each time.

Consider `C=CC(C)(O)CC/C=C(\C)C(=O)O[C@@H]1[C@@H](O)[C@H](OC(C)(C=C)CC/C=C(\C)C(=O)O)O[C@H](CO)[C@H]1OC(=O)/C(C)=C/CCC(C)(O)C=C` (stereo partly drawn), for which the activation in assay [1] is 9.92%. In addition, the Potency entry in assay [2] and in assay [3] was “inactive” each time.

On to `CC1=CC(=O)C[C@H]2[C@@H]1CC[C@@H](C)[C@]21CO[C@H](c2ccoc2)C1=O`, for which the activation in assay [1] was -3.82%. Besides, the Potency entry in assay [2] and in assay [3] was “inactive” each time.

In the case of `C/C=C(\C)C(=O)OC[C@H]1O[C@@H](O[C@H]2[C@@H](O[C@H]3O[C@H](CO)[C@@H](O)[C@H](O)[C@H]3O[C@@H]3O[C@H](CO)[C@@H](O)[C@H](O)[C@H]3O)O[C@H](COC(=O)/C(C)=C/C)[C@@H](O)[C@@H]2O)[C@H](O)[C@@H](O)[C@@H]1O`, the activation in assay [1] was -8.4%. For the same compound, the Potency result in assay [2] and in assay [3] was “inactive” each time.

Take `Cc1ccc(-c2ncccn2)c(C(=O)N2C[C@H](COc3ccc(F)cn3)CC[C@H]2C)c1`: the activation in assay [1] is -14.3%. The Potency entry in assay [2] and in assay [3] was “inactive” throughout.

In the case of `CC1(C)CC2C(O)C3=C(CC(C)(O)C2C1)C(=O)OC3O` (stereo not drawn), the activation in assay [1] was 1.79%. In addition, the Potency result in assay [2] and in assay [3] was “inactive” each time.

Consider `COc1c2ccoc2cc2oc(CO[C@@H]3O[C@H](CO)[C@@H](O)[C@H](O)[C@H]3O)cc(=O)c12`, for which the activation in assay [1] was -23.2%. For the same compound, the Potency result in assay [2] and in assay [3] was “inactive” each time.

`C=C1CCC(OC(C)=O)C2(C)CC3OC(=O)C(C)=C3CC12` (stereo not drawn): the activation in assay [1] was -0.763%. Also, the Potency entry in assay [2] and in assay [3] was “inactive” each time.

As to `CC1(C)CC[C@]2(C(=O)O[C@@H]3O[C@H](CO)[C@@H](O)[C@H](O)[C@H]3O)CC[C@]3(C)C(=CCC4[C@@]5(C)C[C@@H](O)[C@H](O)[C@](C)(C=O)C5CC[C@]43C)[C@@H]2[C@@H]1O` (stereo partly drawn), the activation in assay [1] was -0.893%. The Potency result in assay [2] and in assay [3] was “inactive” throughout.

On to `C=CCc1ccc(OC(C)Cc2ccc(OC)c(OC)c2)c(OC)c1` (stereo not drawn), for which the activation in assay [1] is -15.2%. The Potency entry in assay [2] and in assay [3] was “inactive” in each case.

Turning to `Cc1ccc(F)cc1C(=O)Nc1ccc(C(=O)N2Cc3cccn3Cc3ccccc32)c(Cl)c1`, in assay [1], the activation was 1.67%. The Potency entry in assay [2] and in assay [3] was “inactive” throughout.

Consider `COc1ccc(C2(O)c3ccccc3NC(=O)C2O)cc1` (stereo not drawn), for which, in assay [1], the activation is -3.82%. Moreover, the Potency result in assay [2] and in assay [3] was “inactive” each time.

For `C=C[C@H]1[C@H](O[C@@H]2O[C@H](CO)[C@@H](O)[C@H](O)[C@H]2O)OC=C(C(=O)OC)[C@H]1C[C@@H]1c2cc(O)c(O)cc2CCN1C(C)=O`, the activation in assay [1] is -6.11%. The Potency result in assay [2] and in assay [3] was “inactive” throughout.

Turning to `C=C1C(=O)O[C@@H]2/C=C(\C)C(=O)/C=C/[C@](C)(O)C[C@@H](OC(=O)C(C)C)[C@@H]12`, the Potency in assay [1] is 2.95 µM (active). For the same compound, the Potency entry in assay [2] and in assay [3] was “inactive” in each case.

As for `Cc1nc(NC(=O)N2CCCC2C(N)=O)sc1-c1csc(C(C)(C)C)n1` (stereo not drawn), the activation in assay [1] is 16.1%. Also, the Potency entry in assay [2] and in assay [3] was “inactive” each time.

With `COc1cc(/C=C/c2ccccc2)c(C(=O)O)c(O)c1CC=C(C)C`, in assay [1], the activation was -9.82%. Besides, the Potency result in assay [2] and in assay [3] was “inactive” throughout.

`C=C(C(=O)O)[C@@H]1CC=C(CCC(C)=O)[C@@H](C)CC1`: in assay [1], the activation is 8.93%. Moreover, the Potency entry in assay [2] and in assay [3] was “inactive” each time.

As for `C[C@H]1CC(=O)Nc2cccc(-c3cnn(C(C)(C)C)c3)c2N1`, in assay [1], the activation is -12.5%. The Potency entry in assay [2] and in assay [3] was “inactive” throughout.

Turning to `CC[C@H](C)[C@@H]1NC(=O)[C@H](Cc2ccc(OC)cc2)NC(=O)CCCSC[C@@H](C(=O)N2CCC[C@H]2C(=O)N[C@@H](CC(C)C)C(=O)NCC(N)=O)NC(=O)[C@H](CC(N)=O)NC(=O)[C@H](CCC(N)=O)NC1=O` (Y(Me)IQNCPLG-NH2; linker N-5 via X4), the activation in assay [1] was -10.3%. Also, the Potency result in assay [2] and in assay [3] was “inactive” in each case.
